Among the data in PubChem BioAssay (NCI) are growth inhibition values, retold here.

Experiment [1] can be described thus: NCI Yeast Anticancer Drug Screen. Data for the rad50 strain (AID 155).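 Note: 0% = growth of vehicle-only cultures of the same strain.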 As to conditions: S. cerevisiae rad50 strain growth inhibition; at 50.0 µM; hits give high values. In short, it runs like this:
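Inhibition values express reduced yeast growth in compound-treated cultures relative to vehicle-treated controls.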

Experiment [2] is described as follows: NCI Yeast Anticancer Drug Screen. Data for the mec2-1 strain (AID 157). As to conditions: S. cerevisiae mec2-1 strain, at 50.0 µM, hits give high values. Summed up: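 Compounds were applied to mec2-1 yeast cells. Their growth was then compared with that of vehicle-treated cultures to give growth inhibition.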
Experiment [3] in a line: NCI Yeast Anticancer Drug Screen. Data for the sgs1 mgt1 strain (AID 161).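 Note: 0% = growth of cultures given vehicle only.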 Particulars: S. cerevisiae sgs1 mgt1 strain, at 50.0 µM, hits give high values. Summed up:
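Growth of a repair-deficient yeast mutant was monitored after compound treatment and expressed as inhibition relative to vehicle-treated cultures.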

Experiment [4] in a line: NCI Yeast Anticancer Drug Screen. Data for the cln2 rad14 strain (AID 165).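 Note: 0% = growth equal to vehicle treated cultures.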 As to conditions: S. cerevisiae cln2 rad14 strain, at 50.0 µM, hits give high values. In short, it runs like this: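 Strain: cln2 rad14 yeast, altered in cell cycle control and DNA damage repair. Read-out: growth inhibition vs vehicle.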
The nature of experiment [5]: NCI Yeast Anticancer Drug Screen. Data for the bub3 strain (AID 167). Particulars: S. cerevisiae bub3 mutant strain, at 50.0 µM, hits give high values. In short, it runs like this:
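Steps: expose the mutant yeast strain to compound; grow alongside vehicle-treated cultures; measure growth; express inhibition against the vehicle cultures.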

Experiment [6] can be described thus: NCI Yeast Anticancer Drug Screen. Data for the mlh1 rad18 strain (AID 175). As to conditions: S. cerevisiae mlh1 rad18 strain growth inhibition; at 50.0 µM; hits give high values. In short, it runs like this: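 A repair-deficient yeast strain is exposed to test compound, and growth is scored relative to vehicle-treated controls.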

The panel holds about 79,000 compounds, 15% with a hit somewhere; the sample as a whole holds those more often. A number with no mark means an inactive call. Calls of active or inactive are those of the source. Cut-off read from the data, not from the text of the source: active = growth inhibition above about 70%; inactive = the rest.

Take `OC(CN1CCc2ccccc2C1)c1ccccc1` (stereo not given): the growth inhibition is 42.5% in experiment [1]; 8.05% in experiment [2]; 49% in experiment [3]; 27% in experiment [4]; 39.4% in experiment [5]; 35.8% in experiment [6].
Take `CC(C)=CCC/C(C)=C\CC/C(C)=C/CO`: the growth inhibition in experiment [1] was -52.5%; in experiment [2], -77.8%; in experiment [3], -39.6%; in experiment [4], -26.1%; in experiment [5], -46.7%; in experiment [6], -41.5%.
Turning to `CCCCCCN(C(=O)Oc1ccccc1)C(C#N)c1ccccc1` (stereo not given), the growth inhibition in experiment [1] was 0.1%; in experiment [2], 5.55%; in experiment [3] it was -16.8%; in experiment [4], -14.7%; in experiment [5], 1.75%; in experiment [6] it was -20.2%.
Regarding `COc1ccc(NS(=O)c2cccc(C)c2)cc1` (stereo not given), the growth inhibition in experiment [1] is -8.05%; in experiment [2], -11.1%; in experiment [3] it was -16.1%; in experiment [4], -18.3%; in experiment [5], -3.1%; in experiment [6], 9.4%.
Turning to `Nc1nc(N)c2nc(/C=C/c3ccc4c(c3)OCO4)cnc2n1`, the growth inhibition in experiment [1] was -2.25%; in experiment [2] it was -25.4%; in experiment [3], -4.5%; in experiment [4] it was 2.15%; in experiment [5], -9.1%; in experiment [6] it was -13.8%.
Take `CN(C)c1ccc(C=Nc2cc(S(=O)(=O)O)cc3cc(S(=O)(=O)O)cc(O)c23)cc1`: the growth inhibition in experiment [1] was -22.9%; in experiment [2], -9.7%; in experiment [3] it was -14.7%; in experiment [4], 31.6%; in experiment [5] it was 12.4%; in experiment [6], 8.85%.
With `O=C(O)CCCN1CCCCC1`, the growth inhibition in experiment [1] was -22.1%; in experiment [2], -32.4%; in experiment [3], -30.2%; in experiment [4], -4.7%; in experiment [5], -63.9%; in experiment [6], 8.8%.
For `COc1cccc(C2SCC(=O)N2c2nncs2)c1OC` (stereo not given), the growth inhibition was -34.8% in experiment [1]; 6% in experiment [2]; 9.95% in experiment [3]; 8.3% in experiment [4]; 2.6% in experiment [5]; -9% in experiment [6].
For the compound `NC(=O)Cc1ccncc1`, the growth inhibition is 5.95% in experiment [1]; -2.85% in experiment [2]; -3.95% in experiment [3]; -9.9% in experiment [4]; -2.7% in experiment [5]; 1.55% in experiment [6].
On to `C[Si](C)(C)N1CCCC1`, for which the growth inhibition in experiment [1] was -22.1%; in experiment [2] it was -26.9%; in experiment [3], -16.8%; in experiment [4], 12.4%; in experiment [5], 3.5%; in experiment [6], -6.85%.
`OC(CCNC12CC3CC(CC(C3)C1)C2)c1ccccc1` (stereo not given): the growth inhibition in experiment [1] is 29.8%; in experiment [2] it was 22.4%; in experiment [3] it was 59.2%; in experiment [4] it was 50.5%; in experiment [5], 33.4%; in experiment [6] it was 53.6%.
For the compound `O=C1NNC2NC(=O)C3(NN2C1=O)c1ccccc1-c1ccccc13` (stereo not given), the growth inhibition was -18% in experiment [1]; -21.5% in experiment [2]; 0.45% in experiment [3]; -5.8% in experiment [4]; -11.7% in experiment [5]; -15.4% in experiment [6].
Regarding `CC(C)(C)OC(=O)NNC(=O)c1ccc([N+](=O)[O-])cc1`, the growth inhibition in experiment [1] was 17.2%; in experiment [2], -9.8%; in experiment [3], -2.5%; in experiment [4] it was 30.6%; in experiment [5], 3.75%; in experiment [6], 5.8%.
With `COC(=O)C(=O)c1c2ccccc2n2ccc3c4ccccc4[nH]c3c12`, the growth inhibition in experiment [1] is 25.9%; in experiment [2], 8.9%; in experiment [3], -5.75%; in experiment [4], 10.1%; in experiment [5] it was 9.6%; in experiment [6], 10.5%.
Take `O=C(/C=C/c1ccccc1Cl)c1ccccc1[N+](=O)[O-]`: the growth inhibition in experiment [1] was 96% (active); in experiment [2] it was 97.5% (active); in experiment [3] it was 97.7% (active); in experiment [4], 94.7% (active); in experiment [5], 96.5% (active); in experiment [6], 95.7% (active).
Take `CCCC1(CCC)NC(=O)N(CC(N)=O)C1=O`: the growth inhibition in experiment [1] is 7.45%; in experiment [2], 0.1%; in experiment [3], -9.5%; in experiment [4], -20.6%; in experiment [5], -9.1%; in experiment [6], 16.1%.
As to `c1cc2c3c(cccc3c1)C1C2C2c3cccc4cccc(c34)C12` (stereo not given), the growth inhibition in experiment [1] is -11.6%; in experiment [2], 18.2%; in experiment [3], 7.35%; in experiment [4] it was -2.7%; in experiment [5], 3.9%; in experiment [6] it was 0.05%.
Turning to `O=C(O)C1(Nc2ccc(Cl)cc2)CCCC1`, the growth inhibition in experiment [1] is 14.3%; in experiment [2] it was -6.75%; in experiment [3], -12.6%; in experiment [4] it was -1.45%; in experiment [5], 9.65%; in experiment [6], 11.6%.
Regarding `CCc1nc(=S)c2cnn(-c3ccccc3)c2[nH]1`, the growth inhibition in experiment [1] is 16.4%; in experiment [2], 1.1%; in experiment [3], 11.2%; in experiment [4] it was -33.5%; in experiment [5], 8.05%; in experiment [6], 23.6%.
In the case of `COc1c(C)c(C)c(OC(C)=O)c(C)c1COC(C)=O`, the growth inhibition in experiment [1] is 53.9%; in experiment [2] it was 23.8%; in experiment [3], 33.2%; in experiment [4] it was 25.6%; in experiment [5], 42.9%; in experiment [6], 64.7%.
